Assay results from the supplement of paper PMC7411640.
Where a name gives a salt, the structure may show the parent alone.

System: MDA-MB-468
Test: phospho-S6 immunofluorescence (DAPI-normalised), per-plate z-score; higher = higher phospho-S6 signal (less pathway suppression)
Settings: 24 h
Experimental: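 GPCR-targeted compound library (MedChemExpress HY-L006) tested on MDA-MB-468 PTEN-null TNBC cells in 384-well plates at 0.1, 1 or 10 uM, combined with vehicle, GDC0941 450 nM or lapatinib 1 uM, for 24 h. Phospho-S6 (S240/244) immunofluorescence normalised to DAPI and expressed as a per-plate z-score; values are the mean of biological triplicates.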

C[N+]1(C)[C@@H]2C[C@@H](OC(=O)[C@H](CO)c3ccccc3)C[C@H]1[C@@H]1O[C@@H]12 [Methscopolamine (bromide)] (compound 10 µM)
phospho-S6 immunofluorescence (z-score) (co-treatment: GDC0941 450 nM): 0.05 | phospho-S6 immunofluorescence (z-score) (co-treatment: lapatinib 1 uM): 0.43 | phospho-S6 immunofluorescence (z-score) (co-treatment: vehicle): 0.6

CC(C)(C)NCC(O)c1cc(Cl)c(N)c(Cl)c1 (configuration not stated) [Clenbuterol (hydrochloride)] (compound 10 µM)
phospho-S6 immunofluorescence (z-score) (co-treatment: GDC0941 450 nM): 1.42 | phospho-S6 immunofluorescence (z-score) (co-treatment: lapatinib 1 uM): 1.64 | phospho-S6 immunofluorescence (z-score) (co-treatment: vehicle): 0.37

O=C1CC[C@@]2(O)[C@H]3Cc4ccc(O)c5c4[C@@]2(CCN3CC2CC2)[C@H]1O5 [Naltrexone (Hydrochloride)] (compound 10 µM)
phospho-S6 immunofluorescence (z-score) (co-treatment: GDC0941 450 nM): 0.88 | phospho-S6 immunofluorescence (z-score) (co-treatment: lapatinib 1 uM): 0.25 | phospho-S6 immunofluorescence (z-score) (co-treatment: vehicle): 1.41

COc1ccc2c(c1)[C@]13CCCC[C@@H]1[C@H](C2)N(C)CC3 [Dextromethorphan (hydrobromide hydrate)] (compound 10 µM)
phospho-S6 immunofluorescence (z-score) (co-treatment: GDC0941 450 nM): -0.24 | phospho-S6 immunofluorescence (z-score) (co-treatment: lapatinib 1 uM): -0.31 | phospho-S6 immunofluorescence (z-score) (co-treatment: vehicle): 0.42

CN1CCC2=C(C1)c1ccccc1Cc1ccccc12 [Setiptiline] (compound 10 µM)
phospho-S6 immunofluorescence (z-score) (co-treatment: GDC0941 450 nM): -0.28 | phospho-S6 immunofluorescence (z-score) (co-treatment: lapatinib 1 uM): -1.52 | phospho-S6 immunofluorescence (z-score) (co-treatment: vehicle): -0.24

N[C@]1(C(=O)O)CC[C@H](C(=O)O)C1 [trans-ACPD] (compound 10 µM)
phospho-S6 immunofluorescence (z-score) (co-treatment: GDC0941 450 nM): 0.3 | phospho-S6 immunofluorescence (z-score) (co-treatment: lapatinib 1 uM): 0.1 | phospho-S6 immunofluorescence (z-score) (co-treatment: vehicle): -0.68

CN1[C@@H]2C[C@@H](OC(=O)[C@H](CO)c3ccccc3)C[C@H]1[C@@H]1O[C@@H]12 [Scopolamine (hydrobromide)] (compound 10 µM)
phospho-S6 immunofluorescence (z-score) (co-treatment: GDC0941 450 nM): -1.4 | phospho-S6 immunofluorescence (z-score) (co-treatment: lapatinib 1 uM): -0.16 | phospho-S6 immunofluorescence (z-score) (co-treatment: vehicle): 0.68

CCC(COC(=O)c1cc(OC)c(OC)c(OC)c1)(c1ccccc1)N(C)C (configuration not stated) [Trimebutine (maleate)] (compound 10 µM)
phospho-S6 immunofluorescence (z-score) (co-treatment: GDC0941 450 nM): 1.12 | phospho-S6 immunofluorescence (z-score) (co-treatment: lapatinib 1 uM): 1.5 | phospho-S6 immunofluorescence (z-score) (co-treatment: vehicle): 0.51

COc1ccc2c(c1)[nH]c1c(C)nccc12 [Harmine] (compound 10 µM)
phospho-S6 immunofluorescence (z-score) (co-treatment: GDC0941 450 nM): -0.75 | phospho-S6 immunofluorescence (z-score) (co-treatment: lapatinib 1 uM): -1.57 | phospho-S6 immunofluorescence (z-score) (co-treatment: vehicle): -1.55

C[C@@H]1CN(Cc2ccc(F)cc2)CCN1C(=O)COc1ccc(Cl)cc1NC(N)=O (compound 10 µM)
phospho-S6 immunofluorescence (z-score) (co-treatment: GDC0941 450 nM): -3.5 | phospho-S6 immunofluorescence (z-score) (co-treatment: lapatinib 1 uM): -6.96 | phospho-S6 immunofluorescence (z-score) (co-treatment: vehicle): -8.26

NCCc1cc(O)c(O)cc1O [Oxidopamine (hydrobromide)] (compound 10 µM)
phospho-S6 immunofluorescence (z-score) (co-treatment: GDC0941 450 nM): 0.33 | phospho-S6 immunofluorescence (z-score) (co-treatment: lapatinib 1 uM): 2.77 | phospho-S6 immunofluorescence (z-score) (co-treatment: vehicle): 2.94

COc1ccc2[nH]cc(C3=CCNCC3)c2c1 (compound 10 µM)
phospho-S6 immunofluorescence (z-score) (co-treatment: GDC0941 450 nM): -0.19 | phospho-S6 immunofluorescence (z-score) (co-treatment: lapatinib 1 uM): -2.58 | phospho-S6 immunofluorescence (z-score) (co-treatment: vehicle): -0.11

Cc1cccc(Cc2c[nH]cn2)c1C [Detomidine (hydrochloride)] (compound 10 µM)
phospho-S6 immunofluorescence (z-score) (co-treatment: GDC0941 450 nM): -1 | phospho-S6 immunofluorescence (z-score) (co-treatment: lapatinib 1 uM): 0.28 | phospho-S6 immunofluorescence (z-score) (co-treatment: vehicle): 0.19

O=C(C[S+]([O-])C(c1ccccc1)c1ccccc1)NO (configuration not stated) [Adrafinil] (compound 10 µM)
phospho-S6 immunofluorescence (z-score) (co-treatment: GDC0941 450 nM): -0.02 | phospho-S6 immunofluorescence (z-score) (co-treatment: lapatinib 1 uM): 0.28 | phospho-S6 immunofluorescence (z-score) (co-treatment: vehicle): -0.05
